# Compound activity as filed in PubChem BioAssay.
# A selection: hits, their analogues and other compounds. The true share with any hit is near 8.8%.
# IL-1B inflam inh: inflammasome signaling inhibition, IL-1 beta readout; AID 743279; hit rate 4.7% among 360,000; THP-1 LPS/ATP IL-1B secretion, AlphaLISA, 16 h; active compounds read low; activity change, % at 57.5 µM; in the data active means activity change below about -50%; inconclusive means mostly about -30% to -49%
#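 Secreted IL-1B measured by AlphaLISA bead assay after 16 h compound exposure of THP-1 cells; compounds (final up to 57.5 uM) added 1 h before LPS (250 ng/mL) and ATP (1.25 mM) stimulation; lower signal means less secretion.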
# HT1080 IDH1KD tx: HT-1080 IDH1 knockdown cell toxicity (counter line); HT-1080 IDH1 knockdown viability, ATP luminescence, 48 h; Potency, µM (doses to about 46.1 µM), inactives show top-dose activity, negative = toxicity, most hits filed as cytotoxic; hit rate 2% among 360,000; AID 686971;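 further: potency means the concentration at half of the fitted maximal effect; 0% = DMSO wells and -100% = cell-free medium wells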
#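 Using the IDH1-knockdown HT-1080 line run in the same batch and compound series as the NT line, viability after 48 h at 37 °C was determined by CellTiter-Glo luminescence and expressed as % activity.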
# KB-3-1 tox: kills parental KB-3-1 adenocarcinoma cells | KB-3-1 viability, CellTiter-Glo ATP luminescence, 72 h | Potency, µM (top dose mostly 46.1 µM), usual class: cytotoxic | AID 1347075 | hit rate 1.4% among 400,000; further: potency means the concentration at half of the fitted maximal effect; nearly all actives have a fitted effect of over 60% in size
#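 72 h, 37 °C compound treatment of KB-3-1 parental cells; CellTiter-Glo added, 10 min, luminescence read. Data corrected against DMSO-only plates and normalized before curve fitting.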
# KB-V1 cytotox: KB-V1 MDR subline cytotoxicity; KB-V1 MDR cells viability, CellTiter-Glo, 72 h; Potency, µM (titrated, usually from 46.1 µM), usual class: cytotoxic; hit rate 3.4% among 400,000; further: potency means the concentration at half of the fitted maximal effect; nearly all actives have a fitted effect of over 60% in size
#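 qHTS viability screen in drug-selected KB-V1 MDR cells: 72 h compound treatment at 37 degrees C, ATP luminescence end point.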
# HT1080NT lethal: kills 2HG-producing HT-1080-NT fibrosarcoma cells | Potency, µM (highest dose often 46.1 µM), for the others: at the top dose activity, negative = less viability, hits mostly cytotoxic | hit rate 1.6% among 360,000 | AID 686970 | HT-1080-NT fibrosarcoma viability, CellTiter-Glo ATP luminescence, 48 h;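 further: NT is the 2HG producing partner of a matched IDH1 knockdown line; potency means the concentration at half of the fitted maximal effect; 0% = DMSO-treated cells and -100% = media-only wells without cells; nearly all actives have a fitted effect of over 55% in size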
#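 Compounds were tested in concentration-response format on HT-1080-NT cells for 48 hours at 37 degrees C. Cell viability came from CellTiter-Glo luminescence; curves were classified by r2, response magnitude and activity.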
# * marks the source's active call; other numbers are inactive results; i = inactive; ? = inconclusive; / = no result shown. Unless noted, the call rests on the fitted dose curve; in most records, active means well fitted curve in the direction sought with a large enough effect; inconclusive means small, poorly fitted or top-dose-only effect, or another doubt; inactive means no such curve, though single readings can be large; an effect the other way counts as inactive or inconclusive. Unless noted, on the % scale 0 is the no-effect control and ±100 the full control effect.
SMILES,IL-1B inflam inh,HT1080 IDH1KD tx,KB-3-1 tox,KB-V1 cytotox,HT1080NT lethal
Cc1nn(C)c(Oc2cccc(Cl)c2)c1C#N,-10,-3%,i,i,0%
O=[N+]([O-])c1ccc(NCCCc2ccccc2)cc1,-18,0%,i,i,-7%
COc1ccc(/C=C2/NC(=O)N(Cc3ccccc3F)C2=O)cc1OC,7,6%,i,i,20%
CNc1oc(-c2cccc3ccccc23)nc1C#N,-2,-2%,i,i,2%
O=C(c1cc(-n2cnnc2)ccc1Cl)N1CCN(c2nc(-c3ccccc3)cs2)CC1,-90*,?,21µM*,i,?
CCCN1CNC(=S)N(c2ccccc2OCC)C1,-1,6%,i,i,11%
CSc1nc2cc(S(=O)(=O)N3CCCCC3)ccc2s1,-17,-17%,?,15µM*,-12%
CC1CC(C)CN(c2oc(-c3ccco3)nc2C#N)C1 (stereo unspecified),-20,-6%,i,21µM*,-1%
COc1cccc(Nc2nc(N)c([N+](=O)[O-])c(NCc3ccccc3)n2)c1,-27,?,?,?,-17%
Cc1ccc(C(=O)N2CCN(c3ncccn3)CC2)cc1S(=O)(=O)N1CCCCC1,9,5%,i,23µM*,-2%
COc1ccc(C(=O)N/N=C\c2ccc(OC)c(COc3ccccc3Br)c2)c(OC)c1,-14,?,?,16µM*,1%
O=C(NCc1ccc(Cl)cc1)C1CCN(S(=O)(=O)c2ccc(F)cc2)CC1,-64*,-8%,i,?,-11%
Cc1ccc(NC(=O)c2ccncc2)cc1S(=O)(=O)N(C)C,29,7%,i,i,7%
O=C1COc2ccc(-c3csc(NCCc4ccccc4)n3)cc2N1,-76*,-25%,?,i,-13%
COc1cc(CN2CC(=O)N(c3ccc(C)c(C)c3)C2=S)cc(OC)c1OC,-6,-9%,?,16µM*,2%
COc1ccccc1CO/N=C/NC(=O)c1c(OC)ccnc1Oc1ccc(F)cc1,?,5%,i,?,13%
O=C(NCCC(c1ccccc1)c1ccccc1)c1cccs1,-56*,1%,i,i,3%
CC1CCCCC1NC(=O)COC(=O)c1c2c(nc3ccccc13)/C(=C/c1ccco1)CC2 (stereo unspecified),-15,-6%,i,i,-6%
COc1ccc(C)cc1Nc1c2c(nc3ccccc13)CCC2,-82*,1.2µM*,0.65µM*,2.9µM*,?
CNC(=S)/N=C(/Nc1ccccc1)c1ccccc1,-69*,6%,i,i,6%
COc1ccc(-n2c(SC(CN3CCCCC3)CN3CCCC3=O)nc3ccccc3c2=O)cc1 (stereo unspecified),-52*,-11%,i,?,-16%
COc1ccc(C)cc1NC(=O)CSc1nnc(-c2ccccn2)n1Cc1ccco1,-3,3%,i,12µM*,9%
Cn1nc(C(C)(C)C)c([N+](=O)[O-])c1C(=O)NC1CCCCC1,9,4%,i,?,-1%
COC(=O)COc1cc(OCC(=O)OC)c2c(C)c(Cl)c(=O)oc2c1,-83*,11%,i,i,2%
CNC(=O)c1c(NC(=O)C2=COCCO2)sc2c1CCN(C(=O)OC)C2,-6,0%,i,i,-2%
SMILES,IL-1B inflam inh,HT1080 IDH1KD tx,KB-3-1 tox,KB-V1 cytotox,HT1080NT lethal
CCc1cccc(NC(=O)CSc2ncc3c(n2)-c2cc(Cl)ccc2N(C)S3(=O)=O)c1,/,/,i,i,/
CCOC(=O)c1sc2nccc(OC)c2c1N=CN(C)C,-13,1%,i,i,2%
C=CCNc1nc(NCc2ccc(N(C)C)cc2)c2sc(-c3ccccc3)cc2n1,-24,?,?,i,?
COC(=O)c1c(NC(=O)c2c(-c3ccccc3Cl)noc2C)sc2c1CCC2,0,-10%,i,?,-2%
Cc1ccc(S(=O)(=O)NCC(=O)NCc2ccncc2)cc1,8,9%,i,i,9%
COc1ccc(/C=C/C(=O)c2ccccc2)cc1COc1ccccc1F,-65*,?,i,?,?
CC(=O)Nc1ccc(S(=O)(=O)N(CC(=O)O)Cc2ccccc2)cc1,24,19%,i,i,13%
Cn1c(=O)c(=O)n(C)c2cc(N3CCOCC3)c(NS(=O)(=O)c3ccc(Br)cc3)cc21,-69*,-1%,i,?,-1%
Fc1ccc2c(c1)C(c1ccncc1)=NNC(c1ccc(Cl)cc1)=N2,-67*,-9%,i,i,-4%
C=C(C)COc1ccc(-c2[nH]ncc2Oc2cccc(OC)c2)c(O)c1,-17,?,i,?,23µM*
CC1CCc2cc(F)ccc2N1C(=O)CCl (stereo unspecified),-97*,?,?,?,?
COC1=CC(=O)OC(c2ccccc2C(F)(F)F)C1 (stereo unspecified),44,19%,i,i,18%
Cc1ccc(C(c2nnnn2C2CCCC2)N2CCc3ccccc32)cc1 (stereo unspecified),-15,0%,i,21µM*,-3%
Cc1cc(NC(=O)Nc2ccccc2[N+](=O)[O-])n(C)n1,2,-5%,i,i,-3%
CCC(CC)=NNc1cccc([N+](=O)[O-])c1,0,?,i,i,-23%
Cc1onc(-c2ccccc2Cl)c1C(=O)N[C@@H](C)c1ccccc1,4,5%,i,i,-2%
O=C(CN1CCCC1)Nc1ccc2c(c1)CCC2,2,-5%,i,i,-2%
Cc1nc(Nc2ccc(S(=O)(=O)N3CCCCC3C)cc2)c2nnn(Cc3ccccc3)c2n1 (stereo unspecified),-8,21%,16µM*,2.3µM*,-1%
CCCC(=O)Nc1ccc2c(c1)c1ccccc1n2CC,-1,-28%,?,?,-21%
CCCCn1nnnc1C(c1cc2ccccc2o1)N1CCN(C(=O)OCC)CC1 (stereo unspecified),?,3%,i,i,2%
COc1cccc(CSc2nc3ccncc3[nH]2)c1,4,-25%,?,?,-27%
